# According to the supplement of paper PMC10338343:
# ± gives the standard deviation.
# Test system: MILI (PIWIL2) piRISC loaded with piRNA #1 (26 nt)
# Test: pre-steady-state target cleavage rate (min^-1); guide: piRNA #1 5'p-UGAGGUAGUAGGUUGUAUAGUAUCCA; MIWI and MILI are mouse PIWI proteins and EfPiwi is from a freshwater sponge; tags in brackets are library labels; higher = faster piRNA-guided slicing of the target
# Settings: auxiliary factor: 500 nM mouse GTSF1
# Experimental: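 Cleave-'n-Seq: a library of target RNAs (target site embedded in constant flanks, ACAGCATTCCGCGTTAGTGATATCCG... 5' flank; DNA-blocked outside the site) at 0.1 nM was incubated with 1 nM active mouse MILI or MIWI piRISC (synthetic 5'-monophosphorylated piRNA guide) with or without 500 nM mouse GTSF1 at 33 °C for 1 min to 16 h. Uncleaved targets were sequenced and normalised to non-target controls, and the pooled three trials were fitted to a burst-and-steady-state model to give the pre-steady-state cleavage rate (min^-1; k3 is constrained to at most 1e-4). Sequence is the target site only; target names encode pairing extent (gX:gY) and contiguous / 1-mismatch / 2-mismatch / bulge geometry. Fits with R² ≤ 0 are excluded.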
row,Sequence,pre-steady-state target cleavage rate
1,GGAGUGGAUACUAUUGAACCUACUACCUCA,0.0784 ± 0.0078
2,GGAGAGGAUACUAUACAACCUACUACCUCC [g2:g25:cont:t1C],0.146 ± 0.013
3,GGAGACGAUACUAUACAACCUACUUCCUCA,0.0885 ± 0.024
4,GGAGACCUAUCAAAACAACCUACUACCUCA,0.0082 ± 0.0029
5,GGAGUGGAUACUAUACAGCCUACUACCUCA,0.147 ± 0.0093
6,GGAGACCUAUGAUUGACAACCUACUACCUCA,0.00768 ± 0.0032
7,GGAGACCUAUGAUAUGAACCUACUACGUGA,< 0.0001
8,GGAGACCUAUGUUUACAACCUAGUACCUCA,0.00404 ± 0.0027
9,GGAGACCUUACUAUACAAGCUUCUACCUCA,0.036 ± 0.0065
10,GGAGUGGAUACUAUACAACCUACUAUCUCA,0.137 ± 0.011
11,GGAGACCUAUGAUAUGUUCCUACUAGGUCA,< 0.0001
12,GGAGACGACUACUAUACAACCUACUACCUCA,0.204 ± 0.017
13,GGAGACGAUACUAUUCAACGUACUACCUCA,0.0257 ± 0.0034
14,GGAGACCUAUGAUAUCAACCUACCUACCUCA,0.00604 ± 0.0032
15,GGAGACGAUACUUUACAACCUACAACCUCA,0.0642 ± 0.013
16,GGAGACGAUACUAUUGUACCUACUACCUCA,0.119 ± 0.0095
17,GGAGACCUAACUAUACAACCUACUACCUA,0.0998 ± 0.021
18,GGAGAGGAUACUAUACUACCUACUACCUGA,0.0973 ± 0.013
19,GGAGACCUAUGAUAACAACCUACAUGGAGA [g8:g16:cont:t1A],< 0.0001
20,GGAGACCUAUCUAAACAACCUACAACCUCA,0.0563 ± 0.0063

row,Sequence,pre-steady-state target cleavage rate
1,GGAGUGCAAACUAUACAACCUACUACCUCA,0.126 ± 0.012
2,GGAGACCUUACUAUUCAACCUUCUACCUCA,0.00471 ± 0.0024
3,GGAGUGUAUACUAUACAACCUACUACCUCA,0.167 ± 0.0094
4,GGAGACGAUACUAUACAACCCACUACCUCA,0.0178 ± 0.0039
5,GGAGACCUAACUAUACAACCUACUGACCUCA,0.163 ± 0.04
6,GGAGACCUAAGUAUACAACCUACUACCUGA,0.0424 ± 0.0093
7,GGAGAGAUACUAUACAACCUACUACCUCA,0.202 ± 0.017
8,GGAGACCUAUGUGAUACAACCUACUACCUCA,0.0354 ± 0.0073
9,GGAGACCUAUCUUACAACCUACUACCUCA,0.0336 ± 0.0082
10,GGAGAGGAUACUAUACAAGCUACUACCUCA,0.143 ± 0.014
11,GGAGACCAAACUAUACAACCUACUACCACA,0.118 ± 0.028
12,GGAGUGGAUACUAUUCAACCUACUACGUCA,0.0439 ± 0.0069
13,GGAGACGAUACUAUACAACCUACUUACCUCA,0.169 ± 0.014
14,GGAGACCAUACUCAUACAACCUACUACCUCA,0.119 ± 0.013
15,GGAGUGGAUACUAUACAACGUACUACGUCA,0.0108 ± 0.0027
16,GGAGACCUAUGAAUACAACCAUCUACCUCA,0.00333 ± 0.0021
17,GGAGACCUAUGUAUACAACCUAGUUCCUCA,0.00347 ± 0.003
18,GGAGACCUAACUCUACAACCUACUACCUCA,0.114 ± 0.031
19,GGAGUGGAUACUAUAGUACCUACUACCUCA,0.161 ± 0.012
20,GGAGACGAUACUAUACAUCCUAGUACCUCA,0.0834 ± 0.019
